A selection: hits, their analogues and other compounds. The true share with any hit is near 22%.
CYP2C19 inh = human CYP2C19 inhibition; CYP2C19 Supersomes, luciferin-H EGE luminescence, 30 min; P33261; 96,000 compounds, 21% hits; inhibition, % at 5 µM; AID 778;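 active = CYP2C19 inhibition above a set limit at 5 µM in the primary screen, cut at about 50% in these data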;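 note: plate controls were negative control wells for no effect and 2.5 mM tranylcypromine positive control for full effect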
Target sequence (P33261 whole entry, looked up): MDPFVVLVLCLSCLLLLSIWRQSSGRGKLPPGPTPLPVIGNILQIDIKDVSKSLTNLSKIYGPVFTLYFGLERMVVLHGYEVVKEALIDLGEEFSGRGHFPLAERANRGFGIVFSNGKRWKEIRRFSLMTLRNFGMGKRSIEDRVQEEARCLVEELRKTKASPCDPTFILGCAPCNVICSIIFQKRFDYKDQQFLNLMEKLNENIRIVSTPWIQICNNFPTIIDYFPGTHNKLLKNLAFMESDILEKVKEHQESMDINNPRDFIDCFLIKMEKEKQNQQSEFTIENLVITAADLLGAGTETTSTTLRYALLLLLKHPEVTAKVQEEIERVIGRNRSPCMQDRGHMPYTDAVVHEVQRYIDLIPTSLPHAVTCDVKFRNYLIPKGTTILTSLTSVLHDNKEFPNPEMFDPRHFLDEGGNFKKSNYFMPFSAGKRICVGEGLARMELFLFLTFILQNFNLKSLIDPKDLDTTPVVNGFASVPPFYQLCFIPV
CYP2C9 act = CYP2C9 (human) activation. recombinant CYP2C9, luciferin-H conversion, luminescence; stronger effect = higher value; factor 1 = untreated enzyme, 0 = blocked. activation factor at 5 µM. 96,000 compounds, 1.4% hits. P11712;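 active = activation factor of 2 or more for CYP2C9 at a 5 µM dose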;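 note: 0 = sulfaphenazole-blocked wells and 1 = vehicle-only wells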
CYP2C19 act = cytochrome P450 2C19 (human) activation | P33261 | recombinant CYP2C19, luciferin-H EGE luminescence; stronger effect = higher value; 0 = fully inhibited enzyme, 1 = untreated enzyme | activation factor at 5 µM | 96,000 tested, under 10 active | AID 1025;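 active = activation factor of at least 2 at 5 µM in the primary screen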;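 note: 0 = wells with 2.5 mM tranylcypromine and 1 = vehicle-only wells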
CYP2C9 inh = blocks human cytochrome P450 2C9; P11712; CYP2C9 Supersomes, luciferin-H conversion, luminescence; inhibition, % at 5 µM; 96,000 compounds, 20% hits;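 active = blocking of liver enzyme CYP2C9 beyond about 50% at 5 µM, limit read from the data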
Measles CPE = protection of cells from measles virus. Measles virus-infected cells, CPE protection, absorbance. protection (pct of control), % at 4 µM. 140,000 compounds, 1.5% hits. AID 841; in the data active = protection mostly above about 24%, no sharp cut-off; inactive = mostly below about 26%
An asterisk follows results filed as active; nt = no result shown.

SMILES	CYP2C19 inh	CYP2C9 act	CYP2C19 act	CYP2C9 inh	Measles CPE
COC(=O)c1ccc(NC(=O)CN2CCN(S(=O)(=O)c3cc(Cl)ccc3OC)CC2)cc1	95*	2.7*	0.1	-174	26
O=C(C1CCN(S(=O)(=O)c2ccc3c(c2)OCCO3)CC1)N1CCc2ccccc21	8	1.1	0.9	-12	2
Cc1cc(Oc2ccccc2)nc(-c2ccccc2O)n1	-1	1	1	1	29
CCOC(=O)CSc1nc(C)c(C(=O)OCC)s1	38	0.3	0.6	65*	10
C=CCn1c(SCc2csc(C)n2)nc2sc3c(c2c1=O)CCC(C)C3 (stereo not drawn)	nt	nt	nt	nt	4
O=C(CC1SC2=NCCN2C1=O)Nc1ccc(Br)cc1 (stereo not drawn)	nt	nt	nt	nt	8
COCCNc1oc(-c2ccccc2Cl)nc1C#N	88*	0.3	0.1	69*	7
C/C=C/Cn1c(SCCCc2ccccc2)nc2c1c(=O)[nH]c(=O)n2C	58*	0.2	0.4	77*	6
O=C(CN1C(=O)COc2ccccc21)N1CCc2ccccc21	57*	0.6	0.4	42	6
Cc1onc(-c2ccccc2)c1C(=O)N/N=C/C(Br)=C/c1ccccc1	nt	nt	nt	nt	31
NC(=O)NC(Cc1ccccc1)c1ccccc1 (stereo not drawn)	47	1	0.5	2	0
CC1CCN(C(=O)c2cc(-c3ccccc3O)on2)CC1	67*	1.2	0.3	-19	10
COC(=O)COc1ccc(S(=O)(=O)NCCC2=CCCCC2)cc1C	99*	0.9	0	8	11
CCOC(=O)Cn1nc(-c2ccc(Cl)cc2)ccc1=O	22	0.8	0.8	16	35
O=C(OCc1nc2ccccc2s1)C1CCN(C2=NS(=O)(=O)c3ccccc32)CC1	19	0.8	0.8	21	12
O=C(NC(Nc1ncc(S(=O)(=O)c2ccc([N+](=O)[O-])cc2)s1)(C(F)(F)F)C(F)(F)F)c1ccc(Cl)cc1	12	0.1	0.9	88*	3
O=C1N(CC(=O)N2CCc3ccccc32)CCN1Cc1ccc(Cl)cc1	19	2.3*	0.8	-134	5
Cc1ccc(S(=O)(=O)N(CC(=O)Nc2cccc([N+](=O)[O-])c2)C2CCCCC2)cc1	19	0.1	0.8	92*	6
COc1ccc(Nc2sc(C(=O)c3ccc(Cl)cc3)c(N)c2C(=O)Nc2ccccc2OC)cc1	39	0.2	0.6	76*	19
O=C(CCc1ccc(S(=O)(=O)N2CCOCC2)cc1)N/N=C/c1cccc(O)c1	nt	nt	nt	nt	15
C=CCN(CC=C)C(=O)Nc1cc(Cl)ccc1OC	85*	2.7*	0.1	-172	4
Cc1ccc(C(=O)Nc2cccc(C(=O)O)c2)cc1S(=O)(=O)N1CCCCC1	47	0.4	0.5	57*	18
Cc1cc(Cl)ccc1Oc1nccc(N(C)C)c1C#N	24	0.4	0.8	61*	76*
CC(C)(C)NC(=O)COc1ccc(CNCc2cccs2)cc1	24	1	0.8	2	4
Cn1c(Cn2nnc3ccccc32)nnc1SCC(=O)N1c2ccccc2CCc2ccccc21	40	0.4	0.6	64*	2
SMILES	CYP2C19 inh	CYP2C9 act	CYP2C19 act	CYP2C9 inh	Measles CPE
COc1ccc(-c2cc3ccc(OCc4nn[nH]n4)cc3oc2=O)cc1OC	32	0.4	0.7	59*	5
COc1ccc(OC)c(CNn2c(-c3cccc(C)c3)nc3ccccc3c2=O)c1	89*	0.2	0.1	80*	5
Cc1ccc(Cc2cnc(N3C(=N)SC(c4ccccc4)C3=O)s2)cc1 (stereo not drawn)	nt	nt	nt	nt	10
CCn1c(SC)nnc1C1CCN(S(=O)(=O)c2ccc(OC)cc2)CC1	-2	1.6	1	-57	4
N#C/C(=C/c1ccc(N2CCOCC2)o1)c1nc2ccccc2[nH]1	nt	nt	nt	nt	10
Cc1nc2ccccc2c(=O)n1NC(=O)c1ccc(F)cc1Cl	-3	0.2	1	81*	3
N#Cc1nc(Cc2cccc3ccccc23)oc1N1CCCCC1	32	0.8	0.7	18	7
Nc1nc(Nc2cccc(C(F)(F)F)c2)nc(C(F)(F)F)n1	4	0.7	1	29	1
O=C(NC(=S)NCCN1CCOCC1)c1ccccc1Cl	54*	1.1	0.5	-8	7
CNc1nc(SCc2ccccc2)nc(N2CCOCC2)n1	69*	0.5	0.3	47	5
CC[N+](C)(C)CCN(Cc1ccc(Cl)cc1)c1ccccn1	-5	1.1	1	-7	11
Cc1nn(C)c(Cl)c1NC(=O)OCc1ccccc1	33	1.5	0.7	-49	0

Bioassay records from PubChem BioAssay.
